Data: PubChem BioAssay

Tests used:
[1] = biological target: Tumor necrosis factor receptor superfamily member 10B (Homo sapiens) (UniProt O14763); assay: caspase-8 TRAIL sensitization, hit retest, confirmation, cell-based, NB7+caspase-8, with/without TRAIL, luminescence panel (AID 651596); settings: NB7 neuroblastoma + caspase-8, TRAIL sensitization, luminescence viability, with TRAIL, mean of runs, at 10 µM, stronger effect = higher value
[2] = as above; settings: NB7 neuroblastoma + caspase-8, without TRAIL, luminescence viability, without TRAIL, mean of runs, at 10 µM
[3] = biological target: Tumor necrosis factor receptor superfamily member 10B (Homo sapiens) (UniProt O14763); assay: TRAIL sensitizers in caspase-8 expressing neuroblastoma cells, dose response, NB7 cells plus caspase-8, luminescence, panel (AID 652002); settings: NB7 neuroblastoma +caspase-8, TRAIL sensitization, luminescence viability, NB7+Caspase-8, with TRAIL, run 1; at 12.5 µM (top of the series)
[4] = biological target: Tumor necrosis factor receptor superfamily member 10B (Homo sapiens) (UniProt O14763); assay: as above; settings: NB7 neuroblastoma +caspase-8, TRAIL sensitization, luminescence viability, NB7+Caspase-8, with TRAIL, run 2; at 12.5 µM (top of the series)
[5] = as above; settings: NB7 neuroblastoma +caspase-8, no TRAIL, compound-alone cytotoxicity counter-screen, luminescence viability, NB7+Caspase-8, run 1; at 12.5 µM (top of the series) unless noted
[6] = as above; settings: NB7 neuroblastoma +caspase-8, no TRAIL, compound-alone cytotoxicity counter-screen, luminescence viability, NB7+Caspase-8, run 2; at 12.5 µM (top of the series) unless noted

Chain of Tumor necrosis factor receptor superfamily member 10B (Homo sapiens) (O14763 whole entry, looked up): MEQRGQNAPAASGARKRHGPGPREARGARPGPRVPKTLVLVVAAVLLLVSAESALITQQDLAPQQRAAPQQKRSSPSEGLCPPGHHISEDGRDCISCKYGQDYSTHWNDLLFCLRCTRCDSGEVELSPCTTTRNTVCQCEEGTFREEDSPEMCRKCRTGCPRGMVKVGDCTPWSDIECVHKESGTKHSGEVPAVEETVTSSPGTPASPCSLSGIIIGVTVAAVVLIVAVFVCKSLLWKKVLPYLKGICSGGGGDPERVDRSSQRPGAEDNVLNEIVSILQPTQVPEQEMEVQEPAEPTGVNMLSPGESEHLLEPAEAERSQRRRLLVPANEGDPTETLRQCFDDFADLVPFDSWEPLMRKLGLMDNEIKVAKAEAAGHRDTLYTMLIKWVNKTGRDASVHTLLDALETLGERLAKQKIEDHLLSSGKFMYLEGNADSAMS

Row | SMILES | activity [1] [%] | activity [2] [%] | activity, % sensitization [3] [%] | activity, % sensitization [4] [%] | activity, % sensitization [5] [%] | activity, % sensitization [6]
1 | CCOc1ccc(NC(=O)c2ccco2)cc1 | 55.9 | 49.6 | 43 | 43.3 | 45.1 | 31.6%
2 | O=C(NC1=NCCS1)c1cc2ccccc2o1 | 56.6 | 48.6 | 45.6 | 47 | 8.75 | 39.6%
3 | O=C(ONC1=NCCCCC1)c1ccc(Cl)cc1 | 89.3 | 47.2 | 16.1 | 23.5 | 7.61 | 44.2%
4 | CCOC(=O)c1sc(NC(=O)Nc2ccc(F)cc2)nc1C | 56.6 | 44.6 | 29 | 12.6 | -5.48 | -3.68%
5 | COc1cccc(N/C=C/C(=O)c2ccc(Cl)cc2)c1 | 58 | 50 | 32 | 38.3 | 28.1 | 40.5%
6 | Clc1nc(Cl)c2ncn(-c3ccccc3)c2n1 | 81 | 52.3 | -4.89 | -7.36 | 2.2 | -11.5%
7 | COc1ccc(NS(=O)(=O)c2cccc(C(=O)N/N=C/c3c(F)c(F)c(F)c(F)c3F)c2)cc1 | 77.2 | 47.5 | 7.56 | 35.1 | -2.02 | 41.3%
8 | Cc1ccnc(NC(=O)Nc2ccc3c(c2)OCO3)c1 | 51 | 41 | 40.8 | 17 | 0.866 | -33.8%
9 | Cc1ccc2oc(-c3cccc(N)c3)nc2c1 | 60.5 | 46.2 | 45.8 | 58.3 | 53 | 34%
10 | CC1(Cc2ccc(OC(F)(F)F)cc2)C(=O)Nc2ccc(S(=O)(=O)NC3CCCCC3)cc21 (stereo unspecified) | 46.4 | 31 | -0.836 | -0.606 | 23.3 | 28.2%
11 | Cc1cccc2nc(=S)n(C(=O)c3ccco3)n12 | 54.6 | 44.5 | -5.2 | -6.02 | -1.17 | -18.3%
12 | CC1(C)N=C(N)N=C(N)N1c1ccc(Oc2ccc(Cl)cc2)c(Cl)c1 | 57.3 | 51 | 50.2 | 62.6 | 60.3 | 68.3% [at 6.25 µM]
13 | COC(=O)CSc1nc2cc(C)ccc2cc1C#N | 63.1 | 53.9 | 45.7 | 53.4 | 15.2 | 24.1%
14 | CSc1nc(N)n2nc(-c3ccc(Cl)cc3)cc2n1 | 63.9 | 45.2 | -2.8 | -10.2 | 0.419 | -17.1%
15 | Cc1ccc(N=C/C(C(=O)C(F)(F)F)=C(\O)c2cccs2)cc1 | 56.1 | 53.8 | 83.3 | 63.5 | -0.893 | 77.5%
16 | Cc1ccc(S(=O)(=O)Nc2ccccc2C(=O)Nc2nc(-c3ccc(F)cc3)cs2)cc1 | 56.5 | 51.6 | 32 | 39.6 | 24.6 | 40.4%

Row | SMILES | activity [1] [%] | activity [2] [%] | activity, % sensitization [3] [%] | activity, % sensitization [4] [%] | activity, % sensitization [5] [%] | activity, % sensitization [6]
17 | COC(=O)c1ccc(/C=C(\C#N)c2ccccn2)cc1 | 51 | 40.8 | -7.25 | -19.4 | -8.36 | -11%
18 | CN1C[C@@H]2[C@@H]3C(=O)N(Cc4ccccc4)C(=O)[C@@H]3[C@](Cc3ccccc3)(C1=O)N2C(=O)c1ccc(C(C)(C)C)cc1 | 74.5 | 47.9 | -1.09 | 15.8 | 7.44 | -17%
19 | O=c1[nH]c(N/N=C\c2ccc3c(c2)OCO3)nc2ccccc12 | 53.6 | 50.5 | 33.9 | 44.5 | 38.2 | 35.1%
20 | CCOC(=O)c1ccc(N/C=C/C(=O)c2ccco2)cc1 | 52.7 | 46.1 | 24.1 | 9.37 | 0.326 | 6.5%
21 | CC1(C)N=C(N)N=C(N)N1c1ccc(CCCCc2ccccc2)cc1 | 53.6 | 54.3 | 58.2 | 52.2 | 1.29 | 66.9%
22 | O=C(Nc1ccc2ccccc2c1)c1ccc(Cl)cc1 | 63.1 | 51.3 | 33.9 | 31.4 | 13 | -8.49%
23 | C#Cc1ccc(NC(=O)C2(C)CCN2C(=O)Cc2ccc(C(C)C)cc2)cc1 (stereo unspecified) | 79.1 | 49.2 | 18.4 | 11.5 | 1.52 | 54.8%
24 | CCOc1ccc(NC(=O)Nc2cccs2)cc1 | 63.8 | 46.8 | 36.3 | 52.3 | 40.7 | 47.8%
25 | O=C(NNC(=O)c1cc(OCC(F)(F)F)ccc1OCC(F)(F)F)c1ccc(Cl)c(Cl)c1 | 63.5 | 50.9 | -9.65 | 2.58 | -2.88 | 0.592%
26 | COc1ccc(OCC(=O)N/N=C/C=C/c2ccccc2)cc1 | 59.4 | 45.4 | 44.7 | 46.1 | 31.1 | 41.1%
27 | Cc1nc(Cl)c2oc3ccccc3c2n1 | 84 | 31.1 | -4.95 | -0.917 | -7.33 | -8.16%
28 | COc1ccc(-c2nnc(SCC(=O)c3[nH]c(C)c(C(C)=O)c3C)o2)cc1 | 54.1 | 53.9 | -37 | -7.9 | -20.2 | -16.4%
29 | Cc1cc(-c2ccccc2)nc(Nc2nc3c(C)cccc3c(=O)[nH]2)n1 | 59.1 | 38 | 41.7 | 10.5 | 22.2 | 5.22%
30 | COc1ccccc1C=NNC(=O)NN=Cc1ccccc1OC | 61 | 46.5 | 42.5 | 48.3 | 54.1 | 35.8%
31 | O=c1[nH]c(=S)[nH]c2c1C(c1ccc(Cl)c(Cl)c1)OC(CCc1ccccc1)C2 (stereo unspecified) | 57.9 | 37.3 | -9.52 | -15.8 | -5.58 | 14%
